Data on 11 compounds can be found in PubChem BioAssay.

The nature of this test: probe aInhba binding on compound microarray – biochemical, small-molecule microarray, 635/667 nm fluorescence, primary screen (AID 1148).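 Note: score merges 667nm spot fluorescence with signal-to-noise for antibody binding to printed compounds.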 To be noted: higher = more signal.
On to `CC(=O)OC[C@H]1O[C@@H](ON=C[C@@H](C)[C@H](OCc2ccccc2)C(C)C)[C@H](OC(C)=O)[C@@H](OC(C)=O)[C@@H]1OC(C)=O`, for which the composite z-score is 0.157.

For the compound `CN1C(=O)C2C=CC(C(O)C(c3ccccc3)c3ccccc3)N(NC(=O)OC(C)(C)C)C2C1=O` (stereo unspecified), the composite z-score was 0.72.

On to `COC(=O)C1=C(C)N(Cc2ccccc2)[C@]23O[C@](C(=O)OC)(C(=O)N2[C@@H]1c1ccccc1)[C@H]1CCOC(=O)[C@H]13`, for which the composite z-score was -0.0118.

For `C=C(CCCC)C(=O)CC[C@@H](OC(C)=O)c1cccc(OCCO)c1`, the composite z-score was -0.21.

In turn, `CO[C@@H]1COC(=O)CC=C[C@@H](C)[C@@H]2C=C[C@@H](O)[C@@H](COC(=O)CC=C[C@H]1C)O2` yielded a composite z-score of -0.21.

`COC(=O)[C@@]1(Cc2ccccc2)[C@H]2c3cc(C(=O)N4CCCC4)n(Cc4ccccn4)c3C[C@H]2CN1C(=O)c1ccccc1` yielded a composite z-score of 0.74.

The compound `CCOC(=O)NN=C1C[C@@H](O)[C@@H](O)[C@@H]2[C@@H]3C(=O)N(C(C)(C)C)C(=O)[C@@H]3CC[C@@H]12` yielded a composite z-score of -0.0849.

`C=CCN1C(=O)[C@]2(O[C@H](CCn3cc(CCO)nn3)[C@@H]([Si](C)(C)c3ccc(OC)cc3)[C@@H]2C)c2cc(N3CCOC3=O)ccc21`: the composite z-score is -0.253.

With `CCOc1ccc(N2C(=O)/C(=C/C=C/c3ccccc3OC)S(=O)(=O)C2c2cccc([N+](=O)[O-])c2)cc1` (stereo unspecified), the composite z-score is -0.0596.

Compound `O[C@@H](Cc1ccccc1)[C@H]1C2C=CCCC(c3ccccc3)=C2CN1Cc1cccc(Cl)c1` (stereo partly specified) showed a composite z-score of 0.0355.

`CO[C@H]1O[C@H](CO)[C@@H](OC(=O)Nc2ccc(C#N)cc2)[C@H](OC(=O)c2cc3ccccc3[nH]2)[C@H]1OC(=O)c1cc2ccccc2[nH]1` registered a composite z-score of -0.0011.
